Measured values published in the supplement of paper PMC6953052.
Values joined by “and” are separate entries in the source; they are usually repeats but may differ in a detail not shown here. Equal entries are not always repeated. In all, about 1,700 compounds were measured (“fraction of GFP-LC3-positive cells (≥5 vesicles/cell)”: median about 0.43, highest 2% from about 0.81 on). The sample as a whole holds a higher share of the highest values than the screen did.

The molecules below were run on CbCln3 Δex7/8/Δex7/8 GFP-LC3 cerebellar neuronal cells (assay: fraction of GFP-LC3-positive cells (≥5 vesicles/cell); higher = more autophagosome accumulation).
Method in brief: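 Wild-type or mutant CbCln3 cerebellar cells stably expressing GFP-LC3 were plated at 2 × 10^3 per well in 384-well plates and received ~50 nL of compound in DMSO by pin transfer, in duplicate, for 24 h at 33 °C. Hoechst 33342 and LysoTracker Red were added for the last 30 min, after which cells were fixed in 3.2% PFA and three fields per well were imaged at 10×. CellProfiler counted GFP-LC3 vesicles per cell, and out-of-focus images were excluded. The reported value is the fraction of cells reaching a vesicle-count cutoff of 5 or more, averaged over duplicates.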

First: C[C@@H]1CC([C@H](O)CC2CC(=O)NC(=O)C2)C(=O)[C@@H](C)C1 (some centres not stated) [cycloheximide]
Second: C[C@@H]1CC[C@@]2(NC1)O[C@H]1C[C@H]3[C@@H]4CC=C5C[C@@H](O)CC[C@]5(C)[C@H]4CC[C@]3(C)[C@H]1[C@@H]2C [Solasodine]
The “fraction of GFP-LC3-positive cells” value of the first is higher: 0.481 for the first, 0.378 for the second.

Compared with `C[C@@]1(CO)[C@H](O)CC[C@@]2(C)[C@H]1CC[C@H]1C[C@@H]3C[C@@]12CC[C@]3(O)CO` [aphidicolin], `CC(=O)OCC(=O)[C@H]1CC[C@H]2[C@@H]3CC[C@H]4C[C@H](O)CC[C@]4(C)[C@H]3C(=O)C[C@]12C` [Alfadolone acetate] is lower in “fraction of GFP-LC3-positive cells” value: 0.623 for the first, 0.441 for the second.

Going from `CCCCc1ccc(C(=O)O)nc1` [Fusaric acid] to `Cc1nccc2c1[nH]c1cc(O)ccc12.Cl.O` [Harmol hydrochloride monohydrate], the “fraction of GFP-LC3-positive cells” value rises from 0.408 to 0.441.

Compared with `O=C1C=CC(=O)c2c(O)cccc21` [juglone], `N#CC(C#N)=Cc1ccc(O)c(O)c1` is lower in “fraction of GFP-LC3-positive cells” value: 0.367 for the first, 0.348 for the second.

Going from `N#CC(C#N)=NNc1ccc(OC(F)(F)F)cc1` to `N#CC(C#N)=Cc1cc(O)c(O)c(O)c1`, the “fraction of GFP-LC3-positive cells” value falls from 0.936 to 0.46.

Going from `COc1cc2c(cc1OC)C(C)NCC2.Cl` (configuration not stated) to `COc1ccc(CC2c3cc(OC)c(OC)cc3CCN2C)cc1OC` (racemic) [Laudanosine (R,S)], the “fraction of GFP-LC3-positive cells” value rises from 0.422 to 0.508.

Compared with `OC(c1ccccc1)(c1ccccc1)C1CCNCC1` [Azacyclonol], `CC[N+]1(C)CCCC(OC(=O)C(O)(c2ccccc2)c2ccccc2)C1.[Br-]` (configuration not stated) [Pipenzolate bromide] is higher in “fraction of GFP-LC3-positive cells” value: 0.306 for the first, 0.4 for the second.

Going from `O=C(CCCN1CCC2(CC1)C(=O)NCN2c1ccccc1)c1ccc(F)cc1` [Spiperone] to `COc1ccc(CCN2CCC(Nc3nc4ccccc4n3Cc3ccc(F)cc3)CC2)cc1` [Astemizole], the “fraction of GFP-LC3-positive cells” value rises from 0.376 to 0.587.

Compared with `C=C1[C@@H]2CC[C@H]3[C@]4(C)C[C@H](O[C@H]5O[C@H](CO)[C@@H](OS(=O)(=O)[O-])[C@H](OS(=O)(=O)[O-])[C@H]5OC(=O)CC(C)C)C[C@@H](C(=O)O)[C@H]4CC[C@]3(C2)[C@H]1O.[K+].[K+]` [Atractyloside potassium salt], `C[N+]1(C)C2CC[C@H]1C[C@@H](OC(=O)C(CO)c1ccccc1)C2.O=[N+]([O-])[O-]` (some centres not stated) [Methylatropine nitrate] is higher in “fraction of GFP-LC3-positive cells” value: 0.314 for the first, 0.451 for the second.

Going from `O.O.O.O=C1OC2(c3cc(Br)c([O-])cc3Oc3c2cc(Br)c([O-])[c]3[Hg][OH])c2ccccc21.[Na+].[Na+]` (configuration not stated) [Merbromin] to `CC1=NCCc2c1[nH]c1cc(O)ccc21.Cl.O.O` [Harmalol hydrochloride dihydrate], the “fraction of GFP-LC3-positive cells” value falls from 0.954 to 0.479.

First: CN1C[C@H](CNC(=O)OCc2ccccc2)C[C@@H]2c3cccc4c3c(cn4C)C[C@H]21 [Metergoline]
Second: CC(C)c1c(CN(C)C(C)Cc2ccccc2)n(C)n(-c2ccccc2)c1=O (configuration not stated) [Famprofazone]
The “fraction of GFP-LC3-positive cells” value of the first is lower: 0.238 for the first, 0.405 for the second.

Compared with `c1ccc(C2CC2)c(OCC2=NCCN2)c1`, `c1cncc([C@H]2CCCCN2)c1` [Anabasine] is lower in “fraction of GFP-LC3-positive cells” value: 0.404 for the first, 0.34 for the second.

Going from `CCNC(=O)[C@H]1O[C@@H](n2cnc3c(N)ncnc32)C(O)[C@H]1O` (some centres not stated) [5'-N-Ethylcarboxamidoadenosine (NECA)] to `COc1cc2c(cc1O)C[C@H]1c3c(cc(O)c(OC)c3-2)CCN1C` [Boldine], the “fraction of GFP-LC3-positive cells” value rises from 0.445 to 0.447.

Going from `CC(=O)C(C)O.CC(Cc1ccccc1)NCCC(c1ccccc1)c1ccccc1` (configuration not stated) [Prenylamine lactate] to `CC(C)(C)c1cc(C=C(C#N)C#N)cc(C(C)(C)C)c1O` [tyrphostin 9], the “fraction of GFP-LC3-positive cells” value rises from 0.266 to 0.882.

With `CC(C)(C)c1cc(C=C(C#N)C#N)cc(C(C)(C)C)c1O` the “fraction of GFP-LC3-positive cells” value was 0.718.

In the case of `C/C(O)=C(\C#N)C(=O)Nc1cc(Br)ccc1Br`, the “fraction of GFP-LC3-positive cells” value is reported as 0.547 and 0.552.
For `Cc1c(C(=O)c2cccc3ccccc23)c2cccc3c2n1[C@H](CN1CCOCC1)CO3`, the “fraction of GFP-LC3-positive cells” value was 0.451 and 0.539.
In the case of `C[C@H](N)C(=O)N[C@@H](C)C(=O)N[C@@H](Cc1ccccc1)C(=O)CCl`, the “fraction of GFP-LC3-positive cells” value is reported as 0.742 and 0.818.
